Reference: PubChem BioAssay (NCATS)
Records with an inconclusive call do not appear. The source made the active and inactive calls. The call rests on the fitted dose curve; in most records, active means well fitted curve in the direction sought with a large enough effect; inconclusive means small, poorly fitted or top-dose-only effect, or another doubt; inactive means no such curve, though single readings can be large; an effect the other way counts as inactive or inconclusive.

Columns and labels:
[1] = Cell Viability - LYMP1-002 - Assay at 16 hr (AID 948)
In short: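 Acute cytotoxicity is scored as a concentration-dependent fall in intracellular ATP in a human lymphoblastoid line (LYMP1-002) after 16 hr compound exposure at 37 C, measured by luciferase luminescence.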

[2] = MultiTox-Fluor Cytotoxicity Assay - LYMP1-002 - Live Cells (AID 955);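 further: cells exposed to compound for 16 hours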
In short: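 Cells were seeded at 2500 per well and incubated 5 hr. Compounds were then added for 16 hr at 37 C, followed by MultiTox-Fluor reagent for 60 min at room temperature and fluorescence reading of viable-cell protease signal.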

[3] = MultiTox-Fluor Cytotoxicity Assay - LYMP1-002 - Dead Cells (AID 960); further: nearly all actives have a fitted effect of over 60% in size
In short: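 Cells were plated, rested 5 hr, then treated with compound dilution series for 16 hr at 37 C. After adding substrate reagent and 60 min at room temperature, dead-cell protease fluorescence gave concentration-response curves fitted by the Hill equation.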

[4] = MultiTox-Fluor Cytotoxicity Assay - LYMP1-003 - Dead Cells (AID 961); further: nearly all actives have a fitted effect of over 70% in size
In short: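 Dead-cell protease release, detected as bis-AAF-R110 fluorescence at 485/520 nm, was measured in LYMP1-003 cells after 16 h compound treatment at 37 C. AC50 values came from Hill-modeled qHTS curves normalized to DMSO (0%) and 15 uM tetraoctylammonium bromide (100%).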

[5] = MultiTox-Fluor Cytotoxicity Assay - LYMP1-003 - Live Cells (AID 962);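 further: cells exposed to compound for 16 hours at 37 °C; cytotoxic hits lower the live-cell protease signal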
In short: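 Acute cytotoxicity is scored as a drop in live-cell protease activity in human lymphoblastoid LYMP1-003 cells after 16 hr compound exposure at 37 C. AC50 values come from Hill-equation modelling of concentration-response data.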

[6] = Cell Viability - LYMP1-003 - Assay at 24 hr (AID 963)
In short: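 Cytotoxicity is scored as a concentration-dependent fall in ATP-linked luciferase signal in human lymphoblastoid LYMP1-003 cells treated 24 hr at 37 C in complete culture medium.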

[7] = Cell Viability - LYMP1-003 - Assay at 40 hr (AID 964); further: series mostly up to about 92 µM; nearly all actives have a fitted effect of over 60% in size
In short: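 Luminescent ATP signal (CellTiter-Glo) served as the viability read-out after 40 hr compound treatment of human lymphoblastoid LYMP1-003 cells at 37 C. Decreases in ATP were fitted with the Hill equation to give AC50.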

[8] = Cell Viability - LYMP2-004 (AID 966); further: nearly all actives have a fitted effect of over 65% in size
In short: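 qHTS cytotoxicity: human lymphoblastoid line, 24 hr compound treatment, 37 C, complete medium. Viability read as cellular ATP via luciferase luminescence; tetraoctylammonium bromide served as positive control.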

[9] = Cell Viability - LYMP2-005 (AID 967); further: series mostly up to about 92 µM
In short: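 qHTS viability screen in LYMP2-005 cells: 24 h at 37 C with compound, ATP luminescence via CellTiter-Glo, AC50 from Hill curves.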

[10] = Cell Viability - LYMP2-009 (AID 968); further: series mostly up to about 92 µM; nearly all actives have a fitted effect of over 55% in size
[11] = Cell Viability - LYMP2-011 (AID 969); further: nearly all actives have a fitted effect of over 60% in size
In short: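 In this qHTS cytotoxicity format, compounds are tested across concentrations on human lymphoblastoid cells in complete medium for 24 hours at 37 C. Viability is taken as cellular ATP measured by luciferase luminescence.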

[12] = Cell Viability - LYMP2-013 (AID 970); further: series mostly up to about 92 µM; nearly all actives have a fitted effect of over 55% in size
In short: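 Cytotoxicity is scored as a concentration-dependent drop in intracellular ATP in human lymphoblastoid cells after 24 hr compound exposure at 37 C. ATP is quantified by luciferase luminescence, and AC50 values come from Hill-equation modeling.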

[13] = Cell Viability - LYMP2-015 (AID 971); further: nearly all actives have a fitted effect of over 55% in size
In short: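 Cells are seeded at 2500 per well and incubated 5 hr at 37 C. Compounds are added across a concentration series for 24 hr at 37 C. CellTiter-Glo is added, and luminescence is read after 30 min at room temperature.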

[14] = Cell Viability - LYMP2-017 (AID 972); further: series mostly up to about 92 µM; nearly all actives have a fitted effect of over 55% in size
In short: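 Cytotoxicity is scored as a concentration-dependent drop in cellular ATP in a human lymphoblastoid line after 24 hr treatment at 37 C. Values are AC50s from Hill-equation modelling.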

[15] = Cell Viability - LYMP2-019 (AID 973); further: nearly all actives have a fitted effect of over 55% in size
In short: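 Cytotoxicity is scored as a concentration-dependent drop in cellular ATP after cells (2500/well) receive compound for 24 hr at 37 C. Tetraoctylammonium bromide serves as positive control.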

[16] = Cell Viability - LYMP2-023 (AID 975)
In short: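 Steps: seed 2500 human lymphoblastoid cells per well, incubate 5 hr at 37 C, add compound for 24 hr at 37 C, add CellTiter-Glo, hold 30 min at room temperature, read luminescence. AC50 derived by Hill modelling.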

[17] = Cell Viability - LYMP2-003 (AID 965);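 further: cells exposed to compounds for 24 h before reading; nearly all actives have a fitted effect of over 50% in size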
In short: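 Acute cytotoxicity is scored as a concentration-dependent drop in intracellular ATP, measured by luciferase luminescence in human lymphoblastoid cells treated for 24 hours at 37 C. AC50 values derive from Hill-equation modelling.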

[18] = Cell Viability - LYMP2-021 (AID 974)
In short: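 Loss of cellular ATP, measured with a luciferase-based CellTiter-Glo readout, serves as the toxicity signal in human lymphoblastoid cells treated for 24 hours at 37 C. Potency is reported as AC50 from a standard Hill model.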

[19] = MultiTox-Fluor Cytotoxicity Assay - LYMP1-001 - Live Cells (AID 947)

Measured: Potency

Cc1ccc2ccccc2c1[N+](=O)[O-]
inactive: [1] | [2] | [3] | [4] | [5] | [6] | [7] | [8] | [9] | [10] | [11] | [12] | [13] | [14] | [15] | [16]

CCOC(C)(C)C
inactive: [1] | [2] | [3] | [5] | [6] | [7] | [17] | [8] | [10] | [11] | [12] | [13] | [14] | [15] | [18] | [16]

CCCC(C)CO (centres undefined)
inactive: [19] | [1] | [2] | [3] | [4] | [5] | [6] | [7] | [17] | [8] | [9] | [10] | [11] | [12] | [13] | [14] | [15] | [18] | [16]

O=C(O)c1ccc(CO)o1
inactive: [19] | [1] | [2] | [3] | [4] | [5] | [6] | [7] | [17] | [8] | [9] | [11] | [12] | [13] | [16]

Clc1cc(Cl)cc(Cl)c1
inactive: [19] | [1] | [2] | [3] | [4] | [5] | [6] | [7] | [17] | [8] | [10] | [11] | [12] | [13] | [14] | [15] | [18] | [16]

CCCCC(CC)C(=O)O (centres undefined)
inactive: [19] | [1] | [2] | [3] | [4] | [5] | [6] | [7] | [17] | [9] | [10] | [12] | [13] | [14] | [15] | [18] | [16]

O=[N+]([O-])c1cc(C(F)(F)F)ccc1Cl
inactive: [1] | [2] | [3] | [4] | [5] | [6] | [17] | [8] | [10] | [11] | [12] | [13] | [14] | [15] | [18] | [16]

Cc1cccc(C(=O)O)c1[N+](=O)[O-]
inactive: [19] | [1] | [2] | [3] | [4] | [5] | [7] | [17] | [8] | [9] | [10] | [11] | [13] | [14] | [15] | [18] | [16]

Cc1c(N)cccc1N
inactive: [1] | [2] | [3] | [4] | [5] | [6] | [7] | [17] | [8] | [9] | [10] | [11] | [12] | [13] | [14] | [15] | [18] | [16]

C=C(C)C(N)=O
inactive: [1] | [2] | [3] | [4] | [5] | [6] | [17] | [8] | [9] | [10] | [11] | [13] | [14] | [15] | [18]

C=C(C)C(=O)OCCCCCC
inactive: [1] | [2] | [3] | [4] | [5] | [6] | [7] | [17] | [8] | [9] | [10] | [11] | [12] | [13] | [14] | [15] | [16]
